Screening results deposited in PubChem BioAssay by Johns Hopkins Ion Channel Center.
Rows were chosen to be rich in hits. Some 3.5% of all compounds tested hit in one or more screens of this group.
KCNK9 block = inhibitors of human KCNK9 two-pore domain potassium channel. Q9NPC2. HEK293 KCNK9, FluxOR thallium flux fluorescence; hits give low values. B-score at 10 µM. 310,000 compounds, 1.2% hits;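 active = ratio B-score over 3 SD below the library mean, with starting fluorescence within 5 SD of its mean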;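 note: negative B-score means less thallium flux so channel inhibition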
Target sequence (Q9NPC2 whole entry, looked up, the tested form may be a part): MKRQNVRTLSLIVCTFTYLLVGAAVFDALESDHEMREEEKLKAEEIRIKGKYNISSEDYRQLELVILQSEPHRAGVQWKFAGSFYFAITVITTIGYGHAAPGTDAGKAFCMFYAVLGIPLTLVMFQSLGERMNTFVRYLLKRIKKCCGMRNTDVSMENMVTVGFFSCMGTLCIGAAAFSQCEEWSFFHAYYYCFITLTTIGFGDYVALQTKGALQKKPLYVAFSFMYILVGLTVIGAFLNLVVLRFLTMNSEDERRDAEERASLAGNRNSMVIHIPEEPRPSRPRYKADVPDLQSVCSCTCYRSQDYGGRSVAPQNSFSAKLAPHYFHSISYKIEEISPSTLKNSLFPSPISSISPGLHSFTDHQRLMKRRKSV
ANO1 block = mouse TMEM16A channel inhibition, primary screen. Q8BHY3. HEK293 TMEM16A/YFP iodide influx fluorescence, ionomycin. normalized B-score (activity score, 25-100; higher = stronger inhibition) at 10 µM. 310,000 compounds, 1.2% hits. AID 588511;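 active = ratio plate-corrected score three or more library SD toward inhibition, starting fluorescence score within five deviations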;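 note: score derived from kinetic fluorescence span divided by baseline fluorescence per well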
ANO1 activ = mouse TMEM16A channel activation, primary screen; B-score at 10 µM; HEK293 TMEM16A/YFP-H148Q/I152L, iodide quench fluorescence; hits give low values; 340,000 compounds, 0.3% hits; Q8BHY3;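 active = fluorescence-ratio B-score plate-corrected deviation score at least 3 library SD below zero, with starting fluorescence score within 5 deviations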;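 note: channel opened by trigger with iodide after compound preincubation; score built on the fluorescence ratio of max minus min over baseline; more negative score means more quench and so TMEM16A activation or potentiation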
KCNK3 inh = human KCNK3 channel inhibition, primary screen. B-score at 10 µM. 340,000 compounds, 0.84% hits. CHO-KCNK3 thallium flux, FluxOR fluorescence; hits give low values. AID 602410;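 active = B-score under library mean minus 4 SD, starting fluorescence ratio at most library mean plus 5 SD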;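 note: more negative B-score means stronger inhibition of thallium flux through KCNK3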
Kir21 block = inhibitors of mouse Kir2.1 inward-rectifier potassium channel; HEK293-Kir2.1, FluxOR thallium flux fluorescence; hits give low values; B-score at 10 µM; 310,000 compounds, 0.85% hits;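 active = fluorescence ratio B-score at or below minus 3 SD of library scores, with starting-brightness B-score within 2 SD, cut at about -4.2 in these data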;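 note: channel flux triggered by added potassium and thallium sulfate stimulus; B-score of peak minus minimum fluorescence over baseline after thallium stimulus; more negative B-score means stronger Kir2.1 block with less thallium influx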
KCNK9 block conf = human KCNK9 inhibitor confirmation | shares compounds with KCNK9 block | HEK293 KCNK9 cells, FluxOR thallium flux fluorescence | inhibition, % at 10 µM | 4,900 compounds, 43% hits | AID 492992;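 active = thallium signal inhibited by more than 5 SD of the compound-free buffer control wells, on both duplicate plates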;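 note: 0% = assay buffer control wells without compound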
Kir2-1 spec = tests whether KCNK9 modulators also affect mouse Kir2.1. inhibition, % at 10 µM. Kir2.1 cells, FluxOR thallium flux fluorescence. 4,900 compounds, 4% hits. shares compounds with KCNK9 block. AID 492993;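 active = thallium signal drop more than 5 SD beyond the mean of the no-compound control wells, seen in both duplicate plates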;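 note: signal is fluorescence rise after thallium addition divided by baseline fluorescence; plate controls were assay buffer only for no effect and full block by chlorpromazine control for full effect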
KCNK9 uninduced = second check of KCNK9 modulator effects in non-induced HEK293 cells; shares compounds with KCNK9 block; FluxOR thallium flux; inhibition, % at 10 µM; 4,900 compounds, 40% hits; AID 492997;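 active = thallium signal drop beyond 5 SD of the untreated control mean, on both duplicate plates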;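 note: plate controls were buffer only IC0 wells for no effect and SID17386958 at its maximal inhibitory level for full effect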
Active calls of the source: *; i = inactive; x = no result given.

SMILES	KCNK9 block	ANO1 block	ANO1 activ	KCNK3 inh	Kir21 block	KCNK9 block conf	Kir2-1 spec	KCNK9 uninduced
C/C=C(/C(=C/C)c1ccc(O)cc1)c1ccc(O)cc1	i	i	i	i	-4.16	x	x	x
CCc1ccc(CSc2nccn2-c2ccccc2)cc1	i	i	i	i	-4.89*	i	i	i
COC(=O)c1cccc(C(=O)N2CCCC(Nc3ccc(C)c(C)c3)C2)c1 (configuration not stated)	i	i	i	i	-1.81	i	i	i
COc1ccc(NC(=O)c2cc(-c3cccnc3)nc3c(C)c(C)ccc23)c(OC)c1	i	i	i	i	0.18	i	i	i
CCOC(=O)c1cnc2ccc(OCC)cc2c1N(C)Cc1ccccc1	i	i	i	i	-1.69	i	i	23.0%*
CCC(=O)Nc1ccc(C(=O)N/N=C/c2cc(Br)c(OC)cc2OC)cc1	i	i	i	i	0.08	x	x	x
O=C(CN1CCN(S(=O)(=O)c2ccc(Cl)cc2)CC1)N1CCCC1	x	x	i	i	x	x	x	x
CN(C)S(=O)(=O)c1ccc(N2CCCC2)c(C(=O)Nc2ccccc2OC(F)F)c1	i	i	i	i	0.18	i	i	i
COc1ccccc1CNC(=O)CCNC(=O)c1ccco1	x	x	i	i	x	x	x	x
COc1ccc(C(=O)N2CCCN(C)CC2)cc1S(=O)(=O)N(C)Cc1ccccc1	x	x	i	i	x	x	x	x
CCc1cc(-c2[nH]ncc2-c2nc3ccccc3n2C)c(O)cc1O	i	i	i	i	-1.02	x	x	x
COc1ccc(S(=O)(=O)Nc2c(C)nc3nc(C)[nH]n3c2=O)cc1	i	i	i	i	0.9	i	i	i
O=C1NN(c2ccccc2)C(=O)/C1=C/c1ccc(Sc2cccc3ccccc23)o1	i	i	i	i	-0.02	i	i	i
CCOC(=O)c1sc2nc(CC(=O)OC)nc(N3CCN(c4ccc(OC)cc4)CC3)c2c1C	i	i	i	i	0.27	i	i	i
CCOC(=O)c1c(NC(=O)COC(=O)Cn2c(C)nc3ccccc32)sc2c1CCCC2	i	i	i	i	0.13	x	x	x
COc1ccc(-c2csc(NC(=O)CSCc3c(C)noc3C)n2)c(OC)c1	i	i	i	i	0.43	x	x	x
O=C1c2ccc(-c3ccc4c(c3)C(=O)N(CCO)C4=O)cc2C(=O)N1CCO	i	i	i	i	-0.4	x	x	x
O=[N+]([O-])c1ccc(O)c(/C=N/NC(=S)Nc2ccc(Cl)cc2Cl)c1	i	i	i	i	0.68	i	i	i
CCn1nnc2cc(C(=O)Nc3cccc(S(=O)(=O)N(C)C)c3)ccc21	x	x	i	i	x	x	x	x
CCc1nnc(NC(=O)CN2CCCC(C)C2)s1 (configuration not stated)	i	i	i	i	0.92	x	x	x
CCCCNC(=S)N/N=C/C1=CCC2CC1C2(C)C (configuration not stated)	i	i	i	i	-1.24	i	i	i
CCOC(=O)c1nn(-c2ccc(F)cc2)c(-c2ccccc2)c1C(=O)c1ccccc1	i	i	i	i	0.77	x	x	x
O=C(N/N=C/c1cn(Cc2ccccc2)c2ccccc12)c1cccnc1	i	i	i	i	0.44	x	x	x
O=C(CSc1nc2nc(-c3cccs3)cc(C(F)(F)F)c2c(=O)[nH]1)Nc1c(F)c(F)c(F)c(F)c1F	i	100*	i	i	0.17	i	i	i
CSc1ccccc1NC(=O)CSCc1ccc(C)cc1	i	i	-20.1*	i	-5.07*	i	i	i
SMILES	KCNK9 block	ANO1 block	ANO1 activ	KCNK3 inh	Kir21 block	KCNK9 block conf	Kir2-1 spec	KCNK9 uninduced
Cc1ccc(S(=O)(=O)c2c(C)nn(-c3ccccc3)c2OC(=O)c2ccc(Br)o2)cc1	x	i	i	i	x	x	x	x
CCCCn1c(SCC(N)=O)nnc1-c1ccco1	i	i	i	i	-0.25	x	x	x
O=C(O)CSc1nnc(Cn2c(=O)sc3ccccc32)n1-c1cccc(Cl)c1	i	i	i	i	1.99	x	x	x
C=CCn1c(SCc2cc(C(C)=O)ccc2OCC)nc2ccccc2c1=O	-12.9*	i	i	i	1.17	66.0%*	i	43.0%*
O=[N+]([O-])c1ccc(N2CCN(C(=S)Nc3ccccc3)CC2)cc1	i	i	i	i	-1.4	x	x	x
CCC(CO)n1c(SCc2cc(=O)oc3cc(C)ccc23)nc2ccccc2c1=O (configuration not stated)	-12.2*	i	i	i	0.2	53.0%*	i	25.5%*
CN(CC(=O)NCc1ccccc1)Cc1cccc(F)c1	i	i	i	i	1.59	x	x	x
COc1ccccc1-n1c(SCc2cc(=O)oc3cc(O)ccc23)nc2ccccc2c1=O	-8.33*	i	i	i	-0.15	32.5%*	i	i
O=C(O)c1ccc(-c2nc(-c3cccc(C(F)(F)F)c3)cs2)cc1	i	x	i	i	1.13	i	i	i
Cc1ccc(NC(=O)CCSc2nc(C)cc(C)n2)cc1	i	i	i	i	-0.5	x	x	x
NC(=O)c1ccc(Br)c(S(=O)(=O)N2CCCCC2)c1	i	i	i	i	-0.09	x	x	x
CC(/C=N/NC(=O)CSc1ccccn1)=C\c1ccc(C(C)C)cc1	-12.9*	i	i	i	0.07	59.0%*	i	37.0%*
Cc1ccc(C(=O)c2ccccc2C(=O)Nc2ccccc2)cc1	i	i	i	i	1.92	x	x	x
COc1cc(/C=C2\SC(=S)N(CCC(=O)Nc3ccccn3)C2=O)cc(OC)c1OC	-8.26*	i	i	i	0.01	i	i	i
NNS(=O)(=O)c1ccc(N2CCCC2=O)c([N+](=O)[O-])c1	i	i	i	i	-0.4	x	x	x
COc1cccc(OC)c1OCCCN1CCC(Cc2ccccc2)CC1	i	i	i	i	-1.35	i	i	i
